Measured values taken from the antibiotic and cytotoxicity screens of Wong et al. (2023).
Screen size: about 39,000 compounds; about 3,300 (8.5%) were called active. Only a selection was taken, and actives are over-represented in it overall.

These compounds were tested on HepG2 (assay: cytotoxicity call (relative viability < 0.9)). Conditions: 10 µM.

| SMILES | cytotoxicity call |
| --- | --- |
| C[C@@H]1CN([C@@H](C)CO)C(=O)c2cc(NS(=O)(=O)c3ccc(Cl)cc3)ccc2O[C@H]1CN(C)Cc1ccc(C(F)(F)F)cc1 | inactive |
| COc1cccc(NC(=O)N[C@H]2C=C[C@H](CC(=O)N3CCN(C)CC3)O[C@@H]2CO)c1 | inactive |
| C[C@H]1CN([C@@H](C)CO)C(=O)c2cc(NC(=O)Nc3ccc(C(F)(F)F)cc3)ccc2O[C@H]1CN(C)C(=O)Nc1cccc2ccccc12 | inactive |
| C[C@@H]1CN([C@H](C)CO)C(=O)c2cc(NC(=O)Nc3ccc(C(F)(F)F)cc3)ccc2O[C@@H]1CN(C)Cc1ccc(Oc2ccccc2)cc1 | active |
| O=C(C[C@H]1C=C[C@H](NC(=O)CN2CCOCC2)[C@@H](CO)O1)NCc1cccc(F)c1 | inactive |
| COC1=CC(=O)c2ccccc2C1=O | inactive |
| C[C@@H]1CCCCO[C@@H](CN(C)Cc2ccc(Cl)c(Cl)c2)[C@H](C)CN([C@H](C)CO)C(=O)c2cc(NC(=O)Nc3ccc(C(F)(F)F)cc3)ccc2O1 | inactive |
| CCS(=O)(=O)N1C[C@]2(CCN(CC2)Cc2cccc(c2)OC)c2c(n(c3cc(ccc23)OC)C)[C@@H]1CO | inactive |
| C[C@@H]1CCCCO[C@@H](CN(C)S(=O)(=O)c2ccccc2)[C@H](C)CN([C@H](C)CO)C(=O)c2cc(NC(=O)c3ccccc3)ccc2O1 | inactive |
| C[n+]1ccn(C[C@@]2(C)[C@H](C(=O)O)N3C(=O)C[C@H]3S2(=O)=O)n1 | inactive |
| Cc1ccccc1S(=O)(=O)N1C[C@H](O)COC[C@@H]2O[C@@H](CC(=O)NCCc3ccccc3)CC[C@H]21 | inactive |
| COc1ccc(S(=O)(=O)Nc2ccc3c(c2)CC(=O)N([C@H](C)CO)C[C@H](C)[C@@H](CN(C)Cc2ccc(Oc4ccccc4)cc2)O3)cc1 | inactive |
| C[C@H]1CN([C@@H](C)CO)S(=O)(=O)c2ccc(C#CC3(O)CCCC3)cc2O[C@H]1CN(C)C(=O)Nc1ccccc1 | inactive |
| C[C@@H]1CCCCO[C@H](CN(C)C(=O)Nc2cccc3ccccc23)[C@H](C)CN([C@H](C)CO)C(=O)c2cc(NS(=O)(=O)c3ccccc3)ccc2O1 | active |
| COCC(=O)NCc1cc(=O)n2c(n1)CN(c1ncccn1)CCC2 | inactive |
| COC(=O)c1[nH]c(C(=O)OC)c(O)c1O | inactive |
| C[C@H](CO)N1C[C@H](C)[C@H](CN(C)CC2CC2)Oc2cc(C#Cc3ccccc3F)ccc2S1(=O)=O | active |
| COc1ccc2c3c([nH]c2c1)[C@@H](CO)N(C[C@]13CCN(CC1)Cc1cc(ccc1F)F)C(=O)Nc1ccc(cc1)F | inactive |
| CCC(=O)Nc1ccc2ccccc2c1 | inactive |
| Cc1ccc(S(=O)(=O)N(C)C[C@H]2OCCCC[C@@H](C)Oc3ccc(NC(=O)Nc4ccc(F)cc4)cc3C(=O)N([C@H](C)CO)C[C@H]2C)cc1 | inactive |

| SMILES | cytotoxicity call |
| --- | --- |
| CC(=O)OC1CCC2(C)C(CC(OC(C)=O)C3(C)C2CCC2(C)C(c4ccoc4)OC(=O)C4OC423)C1(C)C (stereo not drawn) [3beta-ACETOXYDEOXODIHYDROGEDUNIN ] | inactive |
| COc1ccc(NC(=O)Nc2ccc3c(c2)C(=O)N([C@@H](C)CO)C[C@@H](C)[C@@H](CN(C)Cc2ccc(C(F)(F)F)cc2)OCCCC[C@@H](C)O3)cc1 | inactive |
| COc1ccc(CN(C)C[C@H]2OCCCC[C@@H](C)Oc3ccc(NC(=O)Nc4ccc(OC)cc4)cc3C(=O)N([C@H](C)CO)C[C@@H]2C)cc1 | inactive |
| COc1ccc(CN(C)C[C@H]2Oc3ccc(NS(C)(=O)=O)cc3CC(=O)N([C@H](C)CO)C[C@@H]2C)cc1 | inactive |
| C[C@H]1CN([C@@H](C)CO)C(=O)c2cc(NC(=O)Cc3cn(C)c4ccccc34)ccc2O[C@@H]1CN(C)Cc1ccc(Oc2ccccc2)cc1 | active |
| C[C@@H]1CCCCO[C@@H](CN(C)C(=O)Nc2ccc(F)cc2)[C@@H](C)CN([C@H](C)CO)C(=O)c2cc(NC(=O)Nc3ccc(C(F)(F)F)cc3)ccc2O1 | inactive |
| CN1CCCN=C1C=Cc1cccc(O)c1.O=C(O)c1cc2ccccc2c(Cc2c(O)c(C(=O)O)cc3ccccc23)c1O | inactive |
| C[C@H]1CN([C@@H](C)CO)C(=O)c2cccc(NS(=O)(=O)c3ccc(F)cc3)c2O[C@H]1CN(C)Cc1ccncc1 | inactive |
| NCCCC[C@@H](N)C(=O)N[C@@H](Cc1ccc(O)cc1)C(=O)N[C@@H](CCCCN)C(=O)O | inactive |
| COc1cc(C2c3cc4c(cc3C(OC3OC5COC(c6cccs6)OC5C(O)C3O)C3COC(=O)C23)OCO4)cc(OC)c1O (stereo not given) | active |
| C[C@@H]1CCCCO[C@@H](CN(C)C(=O)Nc2ccc(F)cc2)[C@H](C)CN([C@@H](C)CO)C(=O)c2cc(NS(=O)(=O)c3ccc(Cl)cc3)ccc2O1 | inactive |
| C[C@@H]1CCCCO[C@H](CN(C)S(=O)(=O)c2ccc(Cl)cc2)[C@H](C)CN([C@H](C)CO)C(=O)c2cc(NS(=O)(=O)c3ccc(F)cc3)ccc2O1 | inactive |
| C[C@@H]1CCCCO[C@H](CN(C)Cc2ccc(Cl)c(Cl)c2)[C@@H](C)CN([C@@H](C)CO)C(=O)c2cc(NC(=O)Nc3ccc(C(F)(F)F)cc3)ccc2O1 | active |
| COc1ccc(S(=O)(=O)Nc2ccc3c(c2)CC(=O)N([C@@H](C)CO)C[C@@H](C)[C@H](CN(C)Cc2ccc(Oc4ccccc4)cc2)O3)cc1 | inactive |
| C[C@@H]1CCCCO[C@@H](CN(C)Cc2ccc(C(F)(F)F)cc2)[C@H](C)CN([C@H](C)CO)C(=O)c2cc(NS(=O)(=O)c3cccs3)ccc2O1 | active |
| COc1ccc(S(=O)(=O)Nc2cccc3c2O[C@H](CN(C)S(=O)(=O)c2c(C)noc2C)[C@@H](C)CN([C@H](C)CO)C3=O)cc1 | inactive |
| C[C@@H]1CN([C@H](C)CO)C(=O)c2cc(C#CC3(O)CCCC3)cnc2O[C@@H]1CN(C)C(=O)CN(C)C | inactive |
| NCCC1=CSC2=NCCN12 | inactive |
| Cc1ccc(=O)[nH]n1 | inactive |
| C[C@@H]1CN([C@H](C)CO)C(=O)c2cc(NC(=O)CCCN(C)C)ccc2O[C@@H](C)CCCCO[C@H]1CN(C)S(=O)(=O)c1cn(C)cn1 | inactive |
